# Screening results (PubChem BioAssay)
# MARV entry inh – blocks Marburg virus binding to or entry into cells. Marburg virus pseudotyped entry inhibition, cell reporter. 300,000 compounds, 1.8% hits. Potency, µM (doses to about 37.8 µM), inactives show at the highest dose activity change, negative = inhibition, most hits filed as inhibitors; calls by dose curve; tested in HEK293 cells; further: potency means the concentration at half of the fitted maximal effect
# FBPA Giardia inh – blocks Giardia fructose-bisphosphate aldolase activity; A8B2U2; purified Giardia FBPA; Potency, µM (series often up to 59.6 µM), for the others: at the top dose activity, negative = inhibition, hits mostly inhibitors; 290,000 compounds, 0.71% hits; further: potency means the concentration at half of the fitted maximal effect; nearly all actives have a fitted effect of over 55% in size
# Target sequence (A8B2U2 whole entry, looked up): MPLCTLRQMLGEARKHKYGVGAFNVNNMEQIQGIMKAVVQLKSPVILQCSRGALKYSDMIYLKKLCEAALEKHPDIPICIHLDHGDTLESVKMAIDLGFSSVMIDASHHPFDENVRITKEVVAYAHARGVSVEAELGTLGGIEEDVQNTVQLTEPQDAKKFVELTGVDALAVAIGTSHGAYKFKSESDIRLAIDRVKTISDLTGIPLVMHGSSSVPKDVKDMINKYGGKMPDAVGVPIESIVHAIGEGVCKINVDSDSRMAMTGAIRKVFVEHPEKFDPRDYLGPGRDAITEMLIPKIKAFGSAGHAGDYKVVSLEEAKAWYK
#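 40 nM FBPA preincubated 10 min at RT with compound (up to 57.5 uM final), then substrate plus GAPDH/TPI/NAD/arsenate coupling and diaphorase/resazurin added. Fluorescence read after 20 min at RT, 525/598 nm.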
# Lassa entry inh – blocks Lassa virus binding to or entry into cells; Potency, µM (top dose mostly 37.9 µM), inactives show at the top dose activity change, negative = inhibition, most hits filed as inhibitors; AID 540256; 300,000 compounds, 1.2% hits; Lassa virus pseudotype entry inhibition, cell reporter; calls by dose curve; tested in HEK293 cells; further: potency means the concentration at half of the fitted maximal effect; nearly all actives have a fitted effect of over 50% in size
# HCV inh – blocks hepatitis C virus. 340,000 compounds, 3.4% hits. Huh7.5.1 HCVcc-Cre infection, luciferase reporter, 44 h. Potency, µM (titrated, usually from 41.8 µM), for inactives: top-dose activity change, negative = inhibition, usual class: inhibitors; further: potency means the concentration at half of the fitted maximal effect
#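 Compounds are dispensed onto cells plated 4 h earlier at 1,000 per well, with HCVcc-Cre virus (about 0.5 moi) added next. Following 44 h of culture, luminescent signal is measured for 15 sec after 15 min with substrate at room temperature.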
# HCMV antiviral – blocks human cytomegalovirus replication | 410,000 compounds, 4.5% hits | activity change, negative = inhibition, % at 57.5 µM | HFF cells, HCMV-luciferase reporter, 72 h; hits give low values | AID 1259415; in the data active means activity change below about -60%; inconclusive means no clear call, values can overlap the other calls; inactive means above about -39%
#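 Two compound doses tested in HFFs infected with HCMV-luciferase, MOI 1 PFU/cell, 72 h at 37C. Lysate luminescence read with OneGlo; data normalized against buffer-only and 10uM Salinomycin inhibitor controls.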
# FMDV antiviral – foot and mouth disease virus antiviral activity. FMDV antiviral cell-based qHTS. Potency, µM (doses to about 57.9 µM), for the others: at the highest dose activity change, negative = inhibition, usual class: inhibitors. 410,000 compounds, 1.2% hits. AID 1159524; calls by dose curve; tested in HEK293T cells; further: read-out not given here; potency means the concentration at half of the fitted maximal effect; nearly all actives have a fitted effect of over 45% in size
# * marks the source's active call; other numbers are inactive results; u = inconclusive; x = no result shown; ! = repeats disagree; [ ] = remark or other dose. Shown are actives, neighbours in structure and some others; about 8.3% of the full set was active somewhere. Unless noted, the call rests on the fitted dose curve; in most records, active means well fitted curve in the direction sought with a large enough effect; inconclusive means small, poorly fitted or top-dose-only effect, or another doubt; inactive means no such curve, though single readings can be large; an effect the other way counts as inactive or inconclusive. On the % scale 0 is the no-effect control and ±100 the full control effect.
SMILES,MARV entry inh,FBPA Giardia inh,Lassa entry inh,HCV inh,HCMV antiviral,FMDV antiviral
CSC(SC)=C(C#N)C(=O)c1ccccc1,3.7%[46.1 µM],2.8%,u,u,40.3,15.8µM*
CC(=O)Nc1ccc2cc3ccc(NC(C)=O)cc3nc2c1,x,u,x,-3.7%,-98.3*,56.9%
COc1cccc(CNC(=O)Cn2c(=O)oc3cc(S(=O)(=O)N4CCC(C)CC4)ccc32)c1,-18.9%[46.1 µM],x,-12.3%[46.1 µM],x,-15.6,-24.5%
NCCCS(=O)(=O)O,8.2µM*!,0.2%,u,5.62µM*!,u,-29.3%
COc1ccc2nc(NC(=O)c3cc(S(=O)(=O)N4CCOCC4)ccc3C)sc2c1,2.3%,-1.5%,-24.0%,22.4µM*,-5.4,-28.1%
CC(C)=CCC/C(C)=C/CO/N=C1/C[C@@H](O)[C@@H](O)[C@@H]2[C@@H]3C(=O)N(Cc4ccc5c(c4)OCO5)C(=O)[C@H]3CC[C@H]12,-43.7%[14.2 µM],-0.3%[12.9 µM],x,x,x,x
C=C[C@@H]1c2cccc(C)c2N(S(=O)(=O)c2ccc(C)cc2)[C@H](c2ccccc2)C1(C#N)S(=O)(=O)c1ccccc1 (some centres undefined),x,x,x,-22.5%,-11.3,-1.8%
N#C/C(=C\c1cccnc1)C(=O)Nc1cccc2ccccc12,u,-15.9%,11.6%,31.9%,135.4,25.1µM*
O=C(Nc1ccc2c(c1)OCO2)N[C@H]1CC[C@@]23CCCN2C(=O)CCC[C@H]3C1Cc1ccccc1 (some centres undefined),x,x,x,x,32.5,x
CCOC(=O)C1=C(CCc2ccccc2)NC(=O)NC1c1ccc(Br)cc1 (centres undefined),x,0.7%,x,-4.7%,-13.8,-11.1%
CC(C)C[C@H]1CNC(=S)N1CC1CCCN1C[C@H](Cc1ccc(O)cc1)N1C[C@H](Cc2ccccc2)N(CC2CCCCCC2)C1=S (some centres undefined),x,x,x,7.94µM*,-19.7,-8.0%
CCN1CCN(c2c(S(=O)(=O)c3ccc(OC)cc3)cnc3cc(OC)c(OC)cc23)CC1,u,x,x,x,-38.7,-16.9%
Cc1ccc(NC(=O)Nc2nnc(N(C)C3CCCCC3)s2)c(Cl)c1,1.0%[46.1 µM],x,-5.5%[46.1 µM],x,-8.2,3.9%
COC(=O)c1c(C(=O)OC)n(CCCN)c2ccc(C)cc12,8.2µM*,-6.6%,u,u,-9.9,3.7%
CCCC(=O)Nc1sc2c(c1C#N)CC(C)(C)NC2(C)C,0.1%,0.9%,-1.2%,-5.0%,-17.8,-16.8%
CCOc1ccc(Br)cc1C(=O)N/N=C/c1c[nH]c2ccccc12,x,9.1%,x,12.6µM*,13.1,-8.5%
COc1ccc(NC(=O)CSc2nc(-c3ccco3)cc(C(F)(F)F)n2)cc1,u,x,u,x,-4.7,-2.3%
CCCNC(=O)c1ccc2c(c1)N=C(CCC)c1ccccc1S2,u,x,-17.0%[46.1 µM],x,-86.1*,-14.6%
CC1CCC(NC(=O)c2ccc(CS(=O)(=O)c3ccc(Cl)cc3)o2)CC1 (centres undefined),x,x,u,x,-7.1,31.6µM*
CCN1CCCC(C2NC3CCCCC3S2)C1 (centres undefined),0.5%,x,x,x,x,x
O=C(NCc1ccccc1F)Nc1nnc([C@@H]2C[C@H](O)[C@@H](CO)O2)s1,x,x,x,x,-0.3,1.1%
COc1ccc(/C=C2/SC(=O)N(CCC(=O)Nc3ccc(C)cc3)C2=O)cc1OC,-0.6%,5.0%,x,3.5%,-7.4,x
O=C(Cn1c(=O)n(Cc2ccco2)c(=O)c2sc3ccccc3c21)Nc1ccccc1C(F)(F)F,0.9%[46.1 µM],x,-6.2%[46.1 µM],x,12.8,-21.4%
O=C(CC(c1ccccc1)c1ccccc1)NCC1CCCO1 (centres undefined),17.6%,6.6%,-0.7%,17.3%,-99.7*,-4.8%
N#CC(C#N)=NNc1ccc(S(=O)(=O)N2CCCC2)cc1,u,28.2%,28.0%,1.3%,-11.4,31.6µM*
SMILES,MARV entry inh,FBPA Giardia inh,Lassa entry inh,HCV inh,HCMV antiviral,FMDV antiviral
Cc1ccc(S(=O)(=O)N(C)c2ccc(C(=O)Nc3cccc(C)n3)cc2)cc1,u,x,-13.9%,u,-76.6*,25.1µM*
Cc1c(C(=O)Nc2nccs2)sc2nc(-c3cccs3)cc(C(F)(F)F)c12,u,x,-24.5%,11.2µM*,u,-20.9%
Cc1c(Cl)cccc1-n1ncc(C(=O)Nc2ccc3c(c2)OCCO3)c1C1CCN(C(=O)OC(C)(C)C)CC1,x,x,u,x,-82.3*,-4.5%
CN(C)/N=C/c1ccc(P(c2ccc(/C=N/N(C)C)o2)c2ccc(/C=N/N(C)C)o2)o1,u,0.0%,u,u,-61.9*,16.6%
COc1ccccc1CCC(=O)Nc1ccc(OC)c(S(=O)(=O)N2CCCCC2)c1,x,x,x,11.2µM*,-8.6,-19.8%
Cc1cc(C)c(S(=O)(=O)ON2C(=O)c3ccccc3C2=O)cc1C,u,-13.1%,-28.3%,-1.5%,-81.3*,25.1µM*
CC1CCN(S(=O)(=O)c2cn(CC(=O)Nc3cccc(C(F)(F)F)c3)c(=O)c3ccccc23)CC1,u,x,u,x,u,24.0%
Cc1ccc(N2CCN(Cc3nnc(-c4ccccc4F)o3)CC2)c(C)c1,13.2%[46.1 µM],x,u,x,0.7,-29.8%
CCCC(=O)Nc1nnc(S(=O)(=O)N(C)Cc2ccc(Cl)cc2)s1,x,x,7.0%[46.1 µM],x,0.0,10.9%
OC1CN=C2CCCc3c2n(c2ccc(Cl)cc32)C1 (centres undefined),-5.5%,-10.3%,0.8%,-26.2%,14.6,-20.7%
C=C1SC(Nc2c(C)cc(C)cc2C)=NC12CCCCC2,3.55µM*,-1.3%,u,-64.7%,-88.6*,u
CC(C)C[C@H]1CN([C@@H](Cc2ccc(O)cc2)CN2CCC[C@@H]2CN2C(=S)NC[C@@H]2Cc2ccccc2)C(=S)N1CC1CCCCC1,x,x,x,x,-16.4,0.0%
COc1ccccc1NS(=O)(=O)c1cc(NC(=O)c2ccc(NC(C)=O)cc2)ccc1N1CCOCC1,-3.9%,x,u,u,-8.1,70.9%
COc1cccc(C(=O)N2CCc3c(C(=O)NC(C)c4ccco4)c(OC)cc(=O)n3CC2)c1OC (centres undefined),x,x,x,x,x,23.3%
Cc1cccc(C)c1OCC(O)CN1CCC(CN2C(=O)c3cccc4cccc(c34)C2=O)CC1 (centres undefined),u,1.8%,u,u,3.3,22.4µM*
Cc1ccc(CN2CCSc3ccc(C(=O)NC4CCN(Cc5ccccc5)CC4)cc32)cc1,u,-8.7%,u,8.91µM*,-20.2,-26.6%
Cn1cccc1/C=C1\C(=O)NC(=O)N(Cc2ccccc2)C1=O,-9.9%[46.1 µM],-4.4%,-17.7%,11.1%,-65.3*,-17.4%
CCN(C)C(=O)C1=COC2=NC(=O)N(Cc3ccccc3)CCN12,x,x,x,x,-2.6,x
CC(C)c1ccc(/C=C/C(=O)Nc2nc3ccc([N+](=O)[O-])cc3s2)cc1,3.3%,0.1%,5.5%,16.0%,u,3.7%
C[C@H]1CN=C(N(C)C)N1CCc1ccccc1,x,x,x,6.6%,-66.6*,3.0%
O=C(NNc1c2ccccc2nc2ccccc12)c1ccc(O)cc1O,-24.7%,-8.7%,-8.2%,u,-19.6,-23.6%
Cc1cccc(-n2cc(C(=O)O)c(=O)cc2C)c1,15.6%[46.1 µM],-17.5%,10.9%[46.1 µM],21.7%,-26.9,17.9%
O=C(/C=C/c1cccs1)Nc1ccc(N2CCOCC2)c(S(=O)(=O)Nc2ccccc2Cl)c1,u,0.0%,u,u,-78.3*,84.1%
